Rows were chosen to be rich in hits. Some 4% of all compounds tested hit in one or more screens of this group.
GDH-TPI counter = GDH-TPI coupled enzyme inhibition counter-screen; GDH-TPI coupled enzyme counterscreen, NADH absorbance; inhibition, % at 4.8 µM; 360,000 compounds, 1.2% hits; AID 588335; in the data active = inhibition above about 30%
Mtb bLac sens = beta-lactam sensitization of Mtb H37Rv | 330,000 compounds, 0.27% hits | M. tuberculosis H37Rv growth with meropenem, percent inhibition | inhibition, % at 25 µM;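 also: growth measured after seven days incubation then overnight dye step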
Rv3671c inh = inhibitors of M. tuberculosis serine protease Rv3671c. P9WHR9. inhibition, % at 5.96 µM. 320,000 compounds, 0.048% hits; in the data active = inhibition above about 38%;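 also: extracellular domain of Rv3671c used as enzyme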
Mtb UGM inh = inhibitors of M. tuberculosis UDP-galactopyranose mutase | inhibition, % at 10 µM | AID 504406 | purified UGM, fluorescence polarization probe displacement | P9WIQ1 | 320,000 compounds, 0.06% hits; in the data active = inhibition above about 10%, passing the limit was not always enough; inconclusive = no clear call, values can overlap the other calls
FBA Mtb inh = Mtb fructose-bisphosphate aldolase inhibition; P9WQA3; purified M. tuberculosis FBA, fluorescence read-out; inhibition, % at 1 µM; AID 588726; 360,000 compounds, 2.3% hits; in the data active = inhibition above about 27%
Target sequence (P9WQA3 whole entry, looked up): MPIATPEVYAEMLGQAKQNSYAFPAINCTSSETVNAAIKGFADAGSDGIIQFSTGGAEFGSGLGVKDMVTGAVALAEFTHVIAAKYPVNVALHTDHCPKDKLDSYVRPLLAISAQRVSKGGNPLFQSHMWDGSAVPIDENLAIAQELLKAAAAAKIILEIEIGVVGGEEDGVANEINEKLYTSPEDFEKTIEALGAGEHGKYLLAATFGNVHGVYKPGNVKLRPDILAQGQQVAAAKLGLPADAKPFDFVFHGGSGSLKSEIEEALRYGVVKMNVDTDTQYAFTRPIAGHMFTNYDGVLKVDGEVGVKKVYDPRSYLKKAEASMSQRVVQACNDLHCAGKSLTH
RecA intein inh = Mtb RecA intein splicing inhibition. P9WHJ3. cell-free RecA intein splicing, fluorescence. inhibition, % (test concentration not listed). 290,000 compounds, 0.75% hits. AID 2221; in the data active = inhibition above about 30%; inconclusive = no clear call, values can overlap the other calls
GFP chromo cs = counter-screen GFP chromophore formation inhibition; AID 434968; EC50, µM; cell-free GFP chromophore formation, fluorescence; shares compounds with RecA intein inh; 2,100 compounds, 83% hits
Numbers stand for hits; n = inactive; u = inconclusive; x = no result shown. Unless noted, no rule for the calls is given here.

SMILES	GDH-TPI counter	Mtb bLac sens	Rv3671c inh	Mtb UGM inh	FBA Mtb inh	RecA intein inh	GFP chromo cs
COc1ccc(C2Nc3ccccc3C(=O)N2Cc2ccco2)cc1CN1C(=O)c2ccccc2C1=O (stereo unspecified)	n	n	n	n	n	n	x
Cc1ccccc1NC1=C/C(=N\S(=O)(=O)c2ccc(C(=O)O)cc2)c2ccccc2C1=O	n	n	n	n	n	96	11
O=C(CCl)N(c1ccccc1)c1c[nH]c2ccccc12	n	n	n	n	n	82	8.3
O=S(=O)(c1ccc(Cl)c(Cl)c1)c1snnc1-c1ccccc1	n	x	x	x	n	80	1.3
CCOCCCNC(=O)c1ccc2c(c1)ncn2-c1cccc(C)c1	n	n	n	n	n	n	x
O=CNc1cc(-c2ccsc2)cn2c(-c3ccccc3)cnc12	n	x	x	x	n	x	x
O=C1[C@@H]2Cc3c([nH]c4ccccc34)C(c3ccc([N+](=O)[O-])cc3)N2C(=O)CN1C1CC1 (stereo partly specified)	n	n	n	n	n	n	x
CC(NC(=O)CNC(=O)c1ccccc1Br)c1cccs1 (stereo unspecified)	n	x	x	x	n	x	x
Cn1c(N)c(S(=O)(=O)N2CCN(c3ccccc3F)CC2)c(=O)n(C)c1=O	n	n	n	n	n	n	x
ONc1cccnc1-n1nc(C(F)(F)F)cc1C(F)(F)F	x	n	n	n	x	82	n
Cc1ccc(F)c(S(=O)(=O)NC(=O)C2(C)CCN2C(=O)c2ccc(C3CCCCC3)cc2)c1 (stereo unspecified)	n	x	x	x	n	x	x
Nc1nn2c(-c3ccccc3)cc(=O)[nH]c2c1N=Nc1ccc(O)cc1	n	n	n	n	n	52.2	1.98
O=C(O)CCCN1C(=O)/C(=C\C(Cl)=C\c2ccccc2)SC1=S	n	n	x	n	n	46.4	n
COc1ccc(CCNC(=O)CSc2nc3sc(C(=O)O)c(C)c3c(=O)[nH]2)cc1OC	n	n	n	n	n	n	x
O=c1cc(-c2ccccc2)[nH][nH]1	n	n	n	n	n	97	2.2
COc1ccc2nc3ccccc3nc2c1N	n	n	n	n	n	64.0	39.7
COc1ccc(N(C(=O)CCl)C(C(=O)NCCc2ccccc2)c2cccs2)cc1Cl (stereo unspecified)	n	n	n	n	n	77	0.96
Cc1nn(Cc2ccccc2)c2c1C(c1ccncc1)C(C#N)=C(N)O2 (stereo unspecified)	n	n	n	n	n	67.3	18.4
CN(CCC#N)C(=O)Cn1nc(Cc2ccncc2)c2ccccc2c1=O	n	n	n	n	n	49	n
CC(OC(=O)/C=C/c1ccco1)C(=O)NC1CCCCC1C (stereo unspecified)	n	n	n	n	n	x	x
Cc1ccc(-n2nc(C)c3c2OC(N)=C(C#N)C3c2ccco2)cc1 (stereo unspecified)	n	n	n	n	n	69.0	10.6
COc1ccccc1-c1cc(C(F)(F)F)nc(S(C)(=O)=O)n1	n	n	n	n	n	50	31
CCOc1ccc2nc(NCCCNC(=O)c3cc(OC)c(OC)c(OC)c3)c(C#N)cc2c1	n	n	n	n	n	n	x
Cc1sc2ncnc(Sc3nnnn3-c3ccccc3)c2c1C	n	n	n	n	27.4	33.8	17.8
[O-][n+]1c2c(nc3c1-c1ccccc1C3O)CCCC2 (stereo unspecified)	x	n	n	n	x	41	33
SMILES	GDH-TPI counter	Mtb bLac sens	Rv3671c inh	Mtb UGM inh	FBA Mtb inh	RecA intein inh	GFP chromo cs
O=C(Nc1ncc([N+](=O)[O-])s1)c1ccco1	n	u	n	n	n	31	21
O=C(/C=C/c1ccco1)N(Cc1cccc(F)c1)C1CCS(=O)(=O)C1 (stereo unspecified)	n	n	n	n	n	n	x
CC(=O)NCCn1c(SCc2ccc(C)cc2C)nc2ccccc2c1=O	n	n	n	n	n	n	x
CCOC(=O)C1=C(C)OC(N)=C(C#N)C1c1c(C)nn(-c2ccc(C)cc2)c1Cl (stereo unspecified)	x	x	x	x	x	n	x
C=CC1=CCN(S(=O)C(C)(C)C)[C@H]1CCO (stereo partly specified)	n	x	x	x	n	x	x
C[C@@H]1CN([C@@H](C)CO)C(=O)CCCn2nncc2CO[C@@H]1CN(C)C(=O)OCc1ccccc1	n	x	x	x	n	x	x
C/C(=N\NC(=O)c1ccncc1)c1cc2ccccc2oc1=O	n	n	n	n	n	93.3	15
Cc1cccc2nc(-c3cccc(NC(=O)Cc4ccccc4)c3)cn12	n	n	n	n	n	n	x
COCCNCc1ccccc1[N+](=O)[O-]	n	n	n	n	n	x	x
CC(=O)CCC(=O)CNC(=O)CC[C@H]1O[C@@H](n2ccc(=O)[nH]c2=O)[C@H](O)[C@@H]1O	x	x	x	x	n	x	x
COc1ccc(OC)c(-c2[nH]nc3c2C(c2ccco2)C(C#N)=C(N)O3)c1 (stereo unspecified)	n	n	n	n	n	70	26
COc1cc2ccccc2cc1C(=O)N1CCN(C(C)=O)CC1	n	n	n	n	n	n	x
CCOC(=O)c1cnc(-n2[nH]c(C)c(Cc3ccccc3)c2=O)[nH]c1=O	n	n	n	n	n	33	34
Cc1c(/C=N/Nc2nc3ccccc3[nH]2)c2ccccc2n1C	32.4	n	n	n	n	38.9	12
Cc1cccc(Cn2nnc3c2C(=O)c2ccccc2C3=O)c1	n	n	n	n	n	37	9.9
